GSTO1 inh – blocks human GSTO1 in RBBP9 counter-screen; AID 1974; P78417; recombinant GSTO1, activity-based probe fluorescence polarization; hit rate 1.1% among 300,000; inhibition, % at 5.96 µM;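 active = inhibition above the campaign mean inhibition plus 3 SD, cut at about 35% in these data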;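 note: 0% = GSTO1-1 with DMSO and 100% = wells lacking GSTO1-1 enzyme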
Target sequence (P78417 whole entry, looked up): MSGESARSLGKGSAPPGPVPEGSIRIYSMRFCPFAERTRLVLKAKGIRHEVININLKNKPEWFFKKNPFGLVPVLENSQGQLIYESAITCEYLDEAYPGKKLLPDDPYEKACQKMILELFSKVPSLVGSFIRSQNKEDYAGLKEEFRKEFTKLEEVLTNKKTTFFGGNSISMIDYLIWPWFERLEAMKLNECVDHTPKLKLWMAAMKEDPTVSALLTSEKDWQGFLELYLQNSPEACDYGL
LYPLA1 inh – blocks human lysophospholipase 1, a PME1 counter-screen; recombinant LYPLA1, FP-Rh probe fluorescence polarization; hit rate 0.16% among 320,000; inhibition, % at 5.9 µM;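 active = inhibition above the mean of all tested compounds plus 3 SD, set per campaign, cut at about 14% in these data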;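 note: inhibitors block serine hydrolase probe labeling of LYPLA1 so polarization falls; 0% = enzyme with DMSO and 100% = wells lacking LYPLA1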
Target sequence (O75608 whole entry, looked up): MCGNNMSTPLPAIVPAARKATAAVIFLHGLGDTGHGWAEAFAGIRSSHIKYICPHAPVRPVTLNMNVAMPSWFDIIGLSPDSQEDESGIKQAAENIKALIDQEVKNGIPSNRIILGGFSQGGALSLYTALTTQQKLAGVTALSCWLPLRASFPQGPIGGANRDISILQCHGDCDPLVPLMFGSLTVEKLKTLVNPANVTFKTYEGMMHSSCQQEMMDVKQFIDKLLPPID
PREPL inhibitor – inhibits the human prolyl oligopeptidase-like enzyme; recombinant PREPL, fluorescence polarization activity-based probe; Q4J6C6; inhibition, % at 5.96 µM; hit rate 0.68% among 320,000; in the data active = inhibition above about 43%;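 note: 0% = enzyme with DMSO and 100% = wells lacking enzyme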
PME-1 inh – blocks human protein phosphatase methylesterase 1; inhibition, % at 5.9 µM; recombinant PME-1, FP-Rh probe fluorescence polarization; Q9Y570; hit rate 0.53% among 320,000; AID 2130;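 active = inhibition above the campaign mean of all compounds plus 3 SD, cut at about 26% in these data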;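 note: competitive labeling of PME-1 active site by serine hydrolase directed probe; 0% = PME-1 with DMSO and 100% = wells lacking PME-1 enzyme; inhibitors block probe labeling so polarization falls and inhibition rises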
LYPLA2 counter – LYPLA2 (human) inhibition in PME1 counter-screen; O95372; recombinant LYPLA2, FP-Rh probe fluorescence polarization; inhibition, % at 5.9 µM; hit rate 0.38% among 320,000; AID 2177;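 active = inhibition above the screen-wide mean plus 3 SD, limit set per campaign, cut at about 26% in these data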;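 note: 0% = LYPLA2 with DMSO and 100% = wells lacking LYPLA2 enzyme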
Target sequence (O95372 whole entry, looked up): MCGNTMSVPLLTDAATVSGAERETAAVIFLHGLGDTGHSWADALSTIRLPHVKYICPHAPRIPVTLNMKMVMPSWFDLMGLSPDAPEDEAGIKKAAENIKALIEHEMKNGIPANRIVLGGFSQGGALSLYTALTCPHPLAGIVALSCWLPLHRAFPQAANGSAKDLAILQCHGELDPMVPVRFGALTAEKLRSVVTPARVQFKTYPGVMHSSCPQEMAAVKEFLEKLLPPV
Fam108B counter – Fam108B inhibition, counter-screen for RBBP9 inhibitors. recombinant Fam108B, FP-Rh probe fluorescence polarization. inhibition, % at 9.51 µM. hit rate 0.33% among 300,000. AID 1947;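 active = inhibition above the screen mean inhibition plus 3 SD, computed separately per campaign, cut at about 18% in these data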;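 note: inhibitors lower polarization as less probe binds the enzyme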
Fam108b confirm – confirmation of mouse Fam108b serine hydrolase inhibitors; shares compounds with Fam108B counter; recombinant Fam108b, FP-Rh probe fluorescence polarization; inhibition, % at 9.51 µM; hit rate 44% among 930; AID 1978;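 active = inhibition above a limit from the primary screen, the mean over all compounds plus 3 SD, cut at about 19% in these data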;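 note: 0% = median of active Fam108b wells and 100% = catalytically dead S170A mutant; inhibitors free the probe so polarization falls as inhibition rises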
Fam108b ABPP HTS – inhibits mouse Fam108b in gel-based ABPP; shares compounds with Fam108B counter; recombinant Fam108b, fluorophosphonate probe; inhibition, % at 20 µM; hit rate 44% among 260; AID 588649; in the data active = inhibition above about 40%
The depositor's hits bear a star; . = not tested or not shown. An excerpt weighted towards active compounds, which were near 2% of everything screened.

SMILES	GSTO1 inh	LYPLA1 inh	PREPL inhibitor	PME-1 inh	LYPLA2 counter	Fam108B counter	Fam108b confirm	others
CCC1CCCCN1CCCNC(=O)c1ccc(N2CCCC2=O)cc1 (centres undefined)	-1.2	-3.6	-1.5	-4.3	0.8	0.1	.
Cc1ccc(C(=O)NNC(=O)c2n[nH]c(=O)c3ccccc23)cc1C	.	-5.0	6.7	-4.7	8.3	.	.
COCC(CN1CCN(C2=NS(=O)(=O)c3ccccc32)CC1)OC(=O)c1ccc(OC)cc1 (centres undefined)	-1.0	-1.2	0.0	-9.1	0.1	-0.1	.
Cc1ccccc1-c1noc(CNC(=O)c2ccco2)n1	5.6	-1.1	-6.2	-5.8	-6.6	-1.4	.
Cc1ccc(C)n1-c1cccc(C(=O)O)c1	53.2*	-3.3	4.7	-26.7	0.8	34.6*	43.3*	Fam108b ABPP HTS=0.0
Cc1cccc(NC(=O)/C(C#N)=C/c2ccc(Cl)cc2)n1	27.4	-1.2	22.2	4.0	-0.7	19.2*	-1.0
O=C(NCC(c1ccc(F)cc1)N1CCOCC1)c1ccc([N+](=O)[O-])o1 (centres undefined)	.	.	18.8	.	.	.	.
CCOc1c(O)ccc(/C=C2\SC(=S)NC2=O)c1[N+](=O)[O-]	56.4*	-1.0	7.8	-2.2	-3.0	10.0	.
O=S(=O)(c1ccc2c(c1)CCCN2)N1CCCC1	.	1.1	3.7	1.0	-0.7	.	.
COc1ccc(S(=O)(=O)Nc2cccnc2)cc1	1.9	1.4	10.6	3.0	0.3	0.5	.
CN(C)S(=O)(=O)c1ccc(-c2csc(N/N=C/c3ccc(O)cc3)n2)cc1	-16.7	-8.8	16.5	35.4*	12.3	29.2*	9.1
CCOC(=O)N1CCN(CCC(=O)Nc2ccc(OC)cc2OC)CC1	-2.9	4.6	15.1	1.4	1.0	-1.0	.
O=C(Nc1cccc(Cl)c1)c1cc(N=Nc2ccc([N+](=O)[O-])cc2Cl)ccc1O	-7.6	-10.9	6.6	21.9	-12.3	25.7*	-0.6
CC(C)(C)OC(=O)N1CCN(C(=O)OCC2c3ccccc3-c3ccccc32)CC1C(=O)O (centres undefined)	1.7	1.0	11.2	1.2	-7.3	2.3	.
CCOC(=O)c1ccc(N2CCN(C(C)=O)CC2)c(NC(=O)c2cccnc2)c1	0.9	-2.5	-9.0	-5.0	-3.7	0.4	.
Cn1ncc2c(Nc3ccc(Br)cc3)nc(Nc3ccc(Br)cc3)nc21	-34.4	-39.5	24.3	10.6	-56.9	18.9*	-21.1
Brc1ccc(C2Nc3cccc4cccc(c34)N2)s1	33.9	-7.5	8.0	33.4*	1.2	42.4*	28.5*
O=C1[C@@H]2Cc3c([nH]c4ccccc34)C(c3ccccc3)N2C(=O)CN1C1CC1 (some centres undefined)	6.0	-4.0	23.1	27.0*	1.2	19.5*	5.6
COc1cccc2c(SCC(=O)N/N=C/c3ccccc3)cc(C)nc12	4.2	-6.6	-18.1	-3.1	3.5	-2.1	.
CC(C)(CC(=O)O)CC(=O)Nc1ccccc1Oc1ccccc1	16.4	0.9	5.8	-12.4	-1.9	3.5	.
O=C(CSc1n[nH]c(-c2cccnc2)n1)Nc1ccccc1C(F)(F)F	2.6	0.9	2.7	1.6	-0.2	3.7	.
Cc1[nH]c2ccccc2c1/C=N/Nc1ccccc1[N+](=O)[O-]	6.0	2.8	51.4*	46.8*	3.7	22.3*	-7.6
Cc1cc(C)c(S(=O)(=O)N2CCCOC2CNC(=O)C(=O)NCc2ccncc2)c(C)c1 (centres undefined)	1.1	-2.2	13.8	15.8	-5.0	-6.5	.
CSc1ccccc1OCc1cc(C(=O)N(C)Cc2ccncn2)no1	-1.3	3.1	7.5	0.3	16.2	5.4	.
O=C1OC(Nc2cc(Br)cc3cccnc23)c2ccccc21 (centres undefined)	85.8*	10.7	33.0	28.5*	16.8	46.6*	6.8
SMILES	GSTO1 inh	LYPLA1 inh	PREPL inhibitor	PME-1 inh	LYPLA2 counter	Fam108B counter	Fam108b confirm	others
O=[N+]([O-])c1cc(Cl)cc(/C=N/Nc2nc3ccccc3s2)c1O	14.5	4.8	6.9	20.2	4.4	32.7*	8.8
NS(=O)(=O)c1ccc(N=Nc2c(-c3ccccc3)[nH]n(-c3nc(-c4ccccc4)cs3)c2=O)cc1	22.4	2.0	2.7	13.4	-3.3	33.2*	1.3
COc1ccc(NC(=O)Cn2ncn3nc(-c4ccc(OC)cc4)cc3c2=O)cc1	-0.1	0.2	-3.4	-2.2	-0.2	-1.8	.
COCCN=c1scc(-c2cccs2)n1/N=C/c1ccc(O)c(O)c1O	16.8	-6.9	22.6	8.7	-5.3	-1.9	.
CSCCC(NC(=O)c1ccco1)c1nc2ccccc2[nH]1 (centres undefined)	3.6	-2.1	7.1	5.3	-4.5	-1.3	.
Clc1ccc(C2Nc3cccc4cccc(c34)N2)cc1	35.3*	-4.7	40.7	18.6	1.5	27.8*	22.5*
Cc1cc(N(C)C)ccc1N=Nc1ccc2ncccc2c1	7.6	6.5	25.9	31.6*	12.2	11.1	.
COc1cccc(C=NNc2nc(Nc3ccc([N+](=O)[O-])cc3)nc(N3CCCC3)n2)c1O	.	.	.	.	.	.	.	Fam108b ABPP HTS=90.0*
Cc1ccc2[nH]c(C)c(/C=N/Nc3nc4ccccc4s3)c2c1	-24.7	0.4	21.3	57.9*	-3.9	27.1*	2.6
CCn1ccnc1CNC(=O)c1ccc2oc(C(C)C)nc2c1	4.7	3.6	9.2	-0.8	5.6	5.8	.
CCOC(=O)c1ccc(NS(=O)(=O)c2ccc3c(c2)NC(=O)CCS3)cc1	11.7	1.3	-5.8	1.8	4.9	-0.8	.
CCOC(=O)/C(=N\Nc1ccc(OC)cc1)c1csc(Nc2ccccc2)n1	5.8	-9.9	21.6	11.2	3.2	23.4*	10.3
COc1cc(-c2nc(-c3ccc4c(c3)-c3ccccc3S4(=O)=O)c(-c3ccccc3)[nH]2)cc(OC)c1O	-29.1	-20.8	22.8	0.6	-12.7	32.3*	36.7*	Fam108b ABPP HTS=80.0*
CCN(CC)c1ccc(/C=C(/C#N)c2nc3ccccc3[nH]2)c(OC(C)C)c1	11.4	-9.6	19.9	9.3	-3.4	20.3*	0.4
O=C(N/N=C/c1ccc(O)c(O)c1)c1ccc(CSc2cccc3cccnc23)cc1	22.0	-7.2	26.1	53.7*	7.9	43.5*	25.9*
Cc1c(C)n(C)c2ccc(C(=O)NCCCN3CCN(c4ccc(F)cc4)CC3)cc12	0.0	0.5	41.6	1.1	5.9	2.3	.
